Only some compounds are listed: those with a hit (about 3.4% of all), similar ones and a draw of the others.
HIF-2a block = inhibitors of HIF-2a; 786-0 RCC cells HIF-2a reporter, luciferase luminescence, overnight; 360,000 compounds, 0.72% hits; inhibition, % at 18.8 µM; AID 624352;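 active means inhibition of the luminescence signal of 40% or more relative to plate controls, in a single-dose primary screen at 18.75 µM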
TROY signal inh = blocks TROY-dependent signaling in reporter cells; Q293 LMP1-TROYcd NF-kB luciferase reporter, 4 h; inhibition, % at 10 µM; 360,000 compounds, 0.98% hits; AID 1347056;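 active means compounds whose plate-normalised and pattern-corrected inhibition of the luciferase reporter signal at the single screening dose is 50% or more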
TRPM1 prom inh = reduces MITF-dependent TRPM1 promoter luciferase signal; 330,000 compounds, 0.83% hits; inhibition, % at 12.5 µM; SK-MEL-5 TRPM1 promoter luciferase, 24 h;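 active means mean inhibition across replicates of 60% or more, whatever share of single replicates reaches that level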
EBV LMP1 NFkB = reduces LMP1-driven NF-kappaB luciferase signal; LMP1-induced NF-kappaB luciferase reporter cells, luminescence; inhibition, % at 12.5 µM; 350,000 compounds, 0.69% hits; AID 504558; in the data active means inhibition above about 41%;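 further: 0% = neutral control wells and 100% = reference inhibitor control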
Shn3 inh set2 = Schnurri-3 reporter inhibition in Clone20 osteoblasts; Clone20 osteoblast Shn3 3'UTR firefly luciferase, 24 h; inhibition, % at 12.5 µM; AID 588674; 360,000 compounds, 0.52% hits;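 active means mean inhibition of at least 75% with every replicate also reaching 75%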;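 further: 0% = median of neutral control wells and 100% = pilot-screen positive control compound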
TWEAK-Fn14 inh = inhibitors of TWEAK-Fn14 interaction signaling. TWEAK-stimulated Fn14 reporter cells, luciferase luminescence, 8 h. 360,000 compounds, 2% hits. inhibition, % at 10 µM; in the data active means inhibition above about 50%
Starred values were filed as active, the others as inactive.

How did CN=c1scc(C)n1/N=C/c1ccc(O)c(O)c1O do in these assays?
HIF-2a block: 10.8; TROY signal inh: -48.1; TRPM1 prom inh: 6.0; EBV LMP1 NFkB: 3.6; Shn3 inh set2: -16.3; TWEAK-Fn14 inh: 21.1

Results for COc1ccc(OC)c(C2=NOC(C(=O)N3CCCc4ccccc43)C2)c1 (stereo unspecified) ?
HIF-2a block: -46.4; TROY signal inh: 38.6; TRPM1 prom inh: -27.2; EBV LMP1 NFkB: 4.8; Shn3 inh set2: -37.8; TWEAK-Fn14 inh: 55.2*

What do the screens show for `O=C(c1cc(S(=O)(=O)N2CCN(c3ccccc3)CC2)ccc1Cl)N1CCCCCCC1`?
HIF-2a block: 24.4; TROY signal inh: 18.7; TRPM1 prom inh: 12.6; EBV LMP1 NFkB: 7.7; Shn3 inh set2: 70.8; TWEAK-Fn14 inh: 23.5

What do the screens show for `O=C(Nc1cccc(Cl)c1)c1ccc2c(=O)n3c(nc2c1)CCCCC3`?
HIF-2a block: -187.4; TROY signal inh: 52.8*; TRPM1 prom inh: -46.9; EBV LMP1 NFkB: -22.6; Shn3 inh set2: -56.5; TWEAK-Fn14 inh: 40.8

How did CCOC(=O)C(C(=O)N(C)Cc1ccccc1)C1CCCCC1 (stereo unspecified) do in these assays?
HIF-2a block: 19.0; TROY signal inh: 17.6; TRPM1 prom inh: 3.6; EBV LMP1 NFkB: 0.3; Shn3 inh set2: 7.2; TWEAK-Fn14 inh: -7.8

How did Cc1c(CCOC(=O)CC23CC4CC(CC(C4)C2)C3)sc[n+]1CC(=O)c1ccc(Br)cc1 do in these assays?
HIF-2a block: 1.0; TROY signal inh: -7.7; TRPM1 prom inh: 6.9; EBV LMP1 NFkB: 0.0; Shn3 inh set2: 93.7*; TWEAK-Fn14 inh: -11.2

Results for Fc1cccc(C2NN=C(c3ccccc3)S2)c1 (stereo unspecified) ?
HIF-2a block: -83.8; TROY signal inh: 4.8; TRPM1 prom inh: -3.8; EBV LMP1 NFkB: 4.6; Shn3 inh set2: -32.4; TWEAK-Fn14 inh: 36.9

What do the screens show for `COc1ccc(-c2nc(-c3ccncc3)no2)c(OC)c1`?
HIF-2a block: -85.5; TROY signal inh: 17.2; TRPM1 prom inh: -6.7; EBV LMP1 NFkB: -9.8; Shn3 inh set2: 1.0; TWEAK-Fn14 inh: 56.4*

Results for CCOC(=O)c1nnn(CC(=O)NC(=O)Nc2ccc(F)cc2)c1C(=O)OCC ?
HIF-2a block: 0.3; TROY signal inh: -0.8; TRPM1 prom inh: -6.2; EBV LMP1 NFkB: -3.3; Shn3 inh set2: -2.9; TWEAK-Fn14 inh: 3.2

Results for O=C(c1ccncc1)N1CCc2ccccc2C1 ?
HIF-2a block: -13.1; TROY signal inh: 1.8; TRPM1 prom inh: 15.0; EBV LMP1 NFkB: 1.4; Shn3 inh set2: -1.2; TWEAK-Fn14 inh: 3.9

Results for O=C(Nc1cccc(O)c1)c1cc(-c2ccccc2Cl)on1 ?
HIF-2a block: -61.5; TROY signal inh: 50.6*; TRPM1 prom inh: 7.0; EBV LMP1 NFkB: 3.2; Shn3 inh set2: 29.3; TWEAK-Fn14 inh: 77.1*

Results for O=c1oc2ccc(C#CC3(O)CCCCC3)cc2cc1-n1cc(-c2ccccn2)nn1 ?
HIF-2a block: 35.6; TROY signal inh: 40.6; TRPM1 prom inh: 19.3; EBV LMP1 NFkB: 9.4; Shn3 inh set2: -3.0; TWEAK-Fn14 inh: 58.2*

What do the screens show for `COC(=O)c1[nH]c2ccc(Cl)cc2c1NC(=O)CCN1CCN(C2CCCCC2)CC1`?
HIF-2a block: 18.3; TROY signal inh: -11.8; TRPM1 prom inh: 2.6; EBV LMP1 NFkB: 0.8; Shn3 inh set2: -13.3; TWEAK-Fn14 inh: 12.1

How did CSc1ncc(Cl)c(C(=O)Nc2ccc(C)c(C)c2)n1 do in these assays?
HIF-2a block: -21.5; TROY signal inh: -12.8; TRPM1 prom inh: -1.1; EBV LMP1 NFkB: 1.5; Shn3 inh set2: -9.0; TWEAK-Fn14 inh: -10.3

What do the screens show for `Cc1ccc(S(=O)(=O)N(C)c2ccc(C(=O)NCC(c3ccco3)N3CCCC3)cc2)cc1` (stereo unspecified)?
HIF-2a block: -4.4; TROY signal inh: 1.4; EBV LMP1 NFkB: -9.6; Shn3 inh set2: 13.3; TWEAK-Fn14 inh: -5.5

How did Oc1ccccc1-c1cc(-c2ccc3c(c2)OCCO3)n[nH]1 do in these assays?
HIF-2a block: -166.7; TROY signal inh: 58.4*; TRPM1 prom inh: -1.6; EBV LMP1 NFkB: -12.2; Shn3 inh set2: -3.1; TWEAK-Fn14 inh: 71.1*

How did S=c1[nH]nc(C2CCCCC2)n1/N=C/c1ccncc1 do in these assays?
HIF-2a block: 10.6; TROY signal inh: 13.7; TRPM1 prom inh: -3.4; EBV LMP1 NFkB: 48.1*; Shn3 inh set2: -7.1; TWEAK-Fn14 inh: 82.4*

What do the screens show for `COc1ccc(-c2csc(N3C(=N)SCC3=O)n2)cc1`?
HIF-2a block: -164.3; TROY signal inh: 38.5; TRPM1 prom inh: -4.8; EBV LMP1 NFkB: -25.0; Shn3 inh set2: -20.4; TWEAK-Fn14 inh: 64.5*

Results for Cc1ccc(-c2cc(=O)c3cc(F)ccc3[nH]2)cc1 ?
HIF-2a block: -139.8; TROY signal inh: -27.4; TRPM1 prom inh: -17.5; EBV LMP1 NFkB: -9.1; Shn3 inh set2: 7.1; TWEAK-Fn14 inh: -9.9

What do the screens show for `O=c1[nH]c(SCc2ccc(OC(F)(F)F)cc2)nc2c1CCC2`?
HIF-2a block: -12.5; TROY signal inh: -18.7; Shn3 inh set2: 5.2; TWEAK-Fn14 inh: -19.0

Results for CCOc1ccc(NC(=O)c2ccc(F)c(S(=O)(=O)N3CCN(c4ccccn4)CC3)c2)cc1 ?
HIF-2a block: -11.0; TROY signal inh: 44.1; TRPM1 prom inh: 26.5; EBV LMP1 NFkB: 17.6; Shn3 inh set2: 69.4; TWEAK-Fn14 inh: 44.2

Results for O=C(CN1CCC(C(=O)c2ccc(Cl)cc2)CC1)Nc1ccc2c(c1)OCCO2 ?
HIF-2a block: 34.8; TROY signal inh: 28.9; TRPM1 prom inh: 13.9; EBV LMP1 NFkB: -0.9; Shn3 inh set2: 6.1; TWEAK-Fn14 inh: 62.1*

Results for N#Cc1c2ccc([N+](=O)[O-])cc2[n+]([O-])n1-c1ccccc1 ?
HIF-2a block: -16.4; TROY signal inh: -3.5; TRPM1 prom inh: 89.9*; EBV LMP1 NFkB: 49.9*; Shn3 inh set2: 31.5; TWEAK-Fn14 inh: 17.0

Results for O=C1NC[C@H](CCCCN2C[C@H](Cc3ccccc3)N(CCC3CCCCC3)C(=O)C2=O)N(CCC2CCCCC2)C1=O ?
HIF-2a block: -14.7; TROY signal inh: 77.4*; TWEAK-Fn14 inh: 26.9

How did O=C(NCc1ccccc1Cl)C1CCN(C(=O)c2sccc2-n2cccc2)CC1 do in these assays?
HIF-2a block: 17.1; TROY signal inh: 5.5; EBV LMP1 NFkB: -5.0; Shn3 inh set2: 23.8; TWEAK-Fn14 inh: 0.9

Results for CC(N)c1csc(NC(=O)c2cc(C(C)(C)C)nn2Cc2ccccc2)n1 (stereo unspecified) ?
HIF-2a block: 3.1; TROY signal inh: 18.2; Shn3 inh set2: 19.3; TWEAK-Fn14 inh: -3.7

Results for CC(=O)Nc1ccc(Br)c2ccccc12 ?
HIF-2a block: 18.7; TROY signal inh: 1.9; TRPM1 prom inh: -3.6; EBV LMP1 NFkB: -1.4; Shn3 inh set2: 15.6; TWEAK-Fn14 inh: 4.8

What do the screens show for `O=C(Cc1ccc(Br)cc1)NC1CCCc2ccccc21` (stereo unspecified)?
HIF-2a block: 3.4; TROY signal inh: -4.1; TRPM1 prom inh: -3.3; EBV LMP1 NFkB: -6.8; Shn3 inh set2: 11.1; TWEAK-Fn14 inh: -20.2

How did O=C(Nc1sc2c(c1C(=O)O)CCCCC2)c1ccco1 do in these assays?
HIF-2a block: -121.8; TROY signal inh: 0.7; TRPM1 prom inh: -37.0; EBV LMP1 NFkB: 3.7; Shn3 inh set2: -56.8; TWEAK-Fn14 inh: 55.5*
